Among the data in PubChem BioAssay AID1508600 (Functional Genomics Laboratory (NCATS/FGL), 2020) are z-score values, retold here.

About 3,700 (7%) of roughly 53,000 sequences were called active. The full list was thinned out, with actives kept by preference. Values without a mark were called inactive.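 Rule for the calls: active = gene knockdowns whose robust z-score for IL-1 alpha signal is at least 2 or at most -2, so actives lie on both sides; inactive = the rest.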

The nature of this test: Components of the Cytosolic LPS Sensing Pathway: Gene Identification via Genome-wide siRNA Screen.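 Note: robust z of the log signal after scaling to non-targeting control siRNA wells of the plate.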 The note with it: RAW264.7 macrophages, IL-1a HTRF, actives lie on both sides, screened at 100 nM (by protocol), cells primed 5 h with Pam3CSK4 first. A digest of the protocol: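 IL-1a HTRF of supernatants after 24 hour LipidA transfection of Pam3CSK4-primed (5 hours) RAW264.7 cells, 48h post-siRNA transfection (100 nM). Scores: percent of plate negative-control median, then log-based robust z-score.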
GGACAAGUGCCUCUCACCATT against Glis2: the z-score was -3.25 (active).
The figure for GGAGAUGAUUGACCGGCUATT against Epc1 is -1.03.
The figure for GCGCAUUGUGUUCUGGUCUTT against Zswim4 is -1.55; for CGUGACAUGCACGACUUCUTT against Tac2 it is 1.49; for GCUUGAAUGGAGCGAAUCGTT against Chat it is 4.86 (active).
As for GGGCCCGAUGAAGCAAAAATT against Hnrnpr, the figure is -1.49; as for GGCAAAUUCUGGAUCUGCUTT against Marf1, -0.267.
As to GCCUGAAUUUAGUGUUAAGTT against Hnmt, the z-score is 1.72.
The figure for GGACGAAAAGAAGUGUUUCTT against Lamb2 is -0.103; for GGAGAAAGCAGAGAUAAAATT against Cdk11b it is -1.8.
As for GGGACAAUGUACAUCUACUTT against Dnaaf6b, the figure is -0.199.
As for GGAGAAGAGAAUAGAAGAATT against Ren1, the figure is -0.0528; as for GGAUUGGCAAGCAGCUAACTT against Dnase2a, -2.08 (active).
Regarding CCAAUGUUGGCAUUAUGUUTT against Fah, the z-score is -0.354.
In the case of CCGAUGACGAACAGUUUGATT against Eif4ebp3, the z-score was 2.08 (active).
As for GGUUCAGUGCUUUGUGUUCTT against Il2rg, the figure is -0.541; as for GGCUGGAACCCUAAUUUCUTT against Tpo, 1.32.
As for GGCUCAAUUUGGAAAGGACTT against Anxa8, the figure is -0.586; as for GGACCAAGUAUCAUGAUGUTT against Zfp369, 0.222.
GCUGGAAUACGGAAAAUGGTT against Gbe1: the z-score is -1.56.
As for GGCUCAAAACCACACCACUTT against Olfr477, the figure is -2.75 (active); as for GGUAGUGAUUACGAACCAATT against Hey1, 0.605; as for “GGUAAGCUCCAAUUAUGCCTT against Ubr3”, 0.0463.
The figure for GGACUUGAAGAUGUACCAGTT against Il12a is 0.427.
As for CCACUUAUAACUCAUAGUUTT against Ugt2b34, the figure is 0.0725; as for GGAAAAAGAUGCGACAAUGTT against A930012O16Rik, -1.01; as for GGUUCUGGAGCAAAUCCACTT against Styk1, 2.37 (active).
As for GGACUUAGACAUCCACCUCTT against Llcfc1, the z-score is -1.64.
As for CGUAUCUUAUAUCAGGAAATT against Trem1, the figure is 0.513.
As for CGGAGAGGAUUUCAUCGAATT against Azgp1, the figure is 0.0877; as for GGGUACAAAGGCUGUAGUUTT against Sec61a1, -2.42 (active).
As for CAUAUUCCUUGCAUUACAATT against Taok3, the figure is 0.929; as for CCCACCAGAUUUCUACACCTT against Vsig2, -2; as for GGCCAAGAAAAAAGAAAGATT against Slc22a2, 0.126.
Consider GGGUUAGGAUACCUCGACUTT against Arnt2, for which the z-score was -2.5 (active).
The figure for CGGUCAUUUGAAGUAGGAATT against Pwwp3a is 0.76; for GGGUCACUUGGAUUGUGGATT against Tmx2 it is -0.0195; for GCCUGUUCUAUGUUACUGGTT against Olfr320 it is -1.99.
As for CCCUAAUUCUUAGGCCUUUTT against Bloc1s3, the figure is -0.242; as for GCUCAAAGUUUGAACUGGCTT against Atxn2l, 0.153.
As for GCUGUUCAAUUUGAUUACUTT against Dapp1, the figure is 1.77; as for GGUGAUGAUGUCCAGAAGUTT against Kdm4d, -0.913; as for GGCAAAGAAUGCACUUUCUTT against Elapor2, -0.536.
In the case of GGCCUUCACUGAUGAAUGUTT against Pramel32, the z-score is -2.21 (active).
In the case of GGCUGUUUCCAAAAAGAAGTT against H1f5, the z-score was -1.14.
The figure for CCAUGACAUUUCCUAAGUUTT against Sall3 is -0.2; for CCUACUGGUUGAAAAUAUUTT against Tceanc2 it is 1.16.
As for GCUUGCUAGAGUGAUCUCGTT against Adsl, the figure is -0.331; as for “CCUCUCUAGGCCAUGUUCUTT against 1110008P14Rik”, 0.381.
The figure for CCAGACUACGGUGCUAAGATT against Defb21 is 2.49 (active); for GGAACUGUUUCUCUUUCCUTT against Rad9a it is -1.45; for GCCAUUUGAAGUGUUUAAATT against Kctd12 it is -0.103.
Consider GCUUGAUAGGGAACUUAAUTT against Olfr805, for which the z-score is -1.57.
The figure for GGAGGAAAAACAGUGCAGATT against Smchd1 is -1.54; for GUUGGCAUAUUUUAUGGCATT against Olfr1033 it is 1.28; for CCUUGUUCAAAAAGAUGGCTT against Serpina1f it is -2.08 (active).
In the case of GGAAUGUUACCCUUCAACUTT against Slc25a13, the z-score is -0.0366.
Turning to GGAGGACAACAAGUACUGCTT against Smap1, the z-score is -1.08.
As for GCCCGGUAAAGGUAUCCAUTT against Trp53bp1, the figure is 0.384; as for GCUUCAGGAGCUCUACUGUTT against Catsper3, -0.736; as for CCUGAUCAUGUUGAAGGAATT against Ktn1, 0.256.
On to GGCUGAGAACAAUAUGUAUTT against Ccdc80, for which the z-score is 0.323.
The figure for GCUCACAGCAGCAUUUUACTT against 1700034H15Rik is -2.48 (active); for CGGAUUCGGGAAUUCUAUCTT against Pcgf1 it is 0.143; for CCCAUUAGAUGCUGAAUAUTT against Stmn1 it is 0.139.
The figure for GACAGCAACGUGAAAUUAGTT against Xlr is -0.828; for GGUUAUCUUUGGGACUUAATT against Lrmp it is -1.66.
As for GGAUACAAAUCCAGAUUCUTT against Pex26, the z-score is -0.982.
The figure for UUAAGCCGCUUUUGAAGCUTT against Olfr1200 is 0.812.
The figure for GGGACAGAUACUAAACUCUTT against Wfdc2 is 3.49 (active); for GCAACAAUGUGGUUCCUAUTT against Rab11a it is 0.616.
Take GGUACAAAUGCAUUGAGAGTT against Fcamr: the z-score is -1.3.
Take GGGCUAGCAUCACAGUUUUTT against Tigd3: the z-score is 2.3 (active).
The figure for GGUUAUGAUCGGCAUCGCUTT against Fam24a is -1.46.
Take CCAAAAAGUUCAGUGUAAUTT against Rad9b: the z-score is -1.09.
As for GGCCAAUAAUGUGUUUCGUTT against Cmpk2, the figure is -0.632; as for GGAGUUCACGGAUCUUGAGTT against Ppp1r37, 0.226; as for GGAGUAUCGUUUAUUCAUUTT against Slc2a2, 0.161.
The figure for GCUUCGGAAUCGGUUACCATT against Alg2 is -1.28; for GGUAAAUGACAACUUUCUUTT against Slco6b1 it is 2.92 (active).
The figure for GGCAAAAAGAUAGGAGCUGTT against Txn1 is 0.57; for “GGAUGUACGGAAGCGAUUCTT against Gmpr2” it is 0.404; for GGCCGUUAUGUUUUACAAGTT against Dnajc19 it is 0.00748.
As for GGUGAAGAUCUGAUAAGAATT against Epb41, the z-score is -1.44.
As for GCUCUGUUGUGGAUGCAAUTT against Lonrf2, the figure is 0.859; as for GGCAAUUUUCAGAGAAGUUTT against Fosb, -2.08 (active).
The figure for GAUUCAGCAUUAUUUCUGUTT against Olfr980 is 0.524.
Regarding GGCAAGAAAGGACCAAUGGTT against Cln8, the z-score was 0.206.
As for GGAAUUCUUCAUCCAUGGATT against Olfr570, the figure is -2.66 (active).
The figure for GGGACUUAUGUCCAGGAAGTT against Agap3 is -1.09; for GGUCCAUACAAGUGUUUGATT against Camk2b it is -0.15; for GGGAAUAAAAAGGAUCACUTT against Rab39 it is 1.27.
“GCCAGAGCUAGUUGAAUCCTT against Rce1”: the z-score is 1.14.
As for GCAACAAGUCUGGAGACAATT against Pebp1, the figure is -0.595; as for GGAACAAGGUAAAAUACAUTT against Nthl1, 3.88 (active).
The figure for GGUCAAAGUGUAACUUGUUTT against Rwdd4a is -0.0956; for GGUUUCUUUCUCUGAGUUUTT against Man2a1 it is 1.62; for GCCUUCAUUAUUUUAAUGCTT against Ilf3 it is 0.0185.
As for GGGAACCUCACCAUUAUCATT against Olfr769, the figure is -0.413.
As for GGAACUCACGCACAUAUUUTT against Net1, the z-score is -0.483.
The figure for GGCCCACAGUUUGUGACUGTT against Larp7 is -1.1.
The figure for GGAUUGUUAGCAAAGAAAGTT against Aco1 is -0.0776; for GCAUAGGAGAGACCAACAUTT against Zcchc10 it is -2.42 (active); for GGGAGCUAUUUAUCCUAUUTT against Zc4h2 it is 0.214.
As for GGUCAUUCAGCUGGAAGAUTT against Zfp143, the figure is -1.07; as for GGAAAACACGUUCACUAUATT against Elp2, 0.021; as for GGCCAGAGAAGAUUACUUUTT against Ajuba, 1.03.
